# Data published in PubChem BioAssay (Tox21).
# Active and inactive are the calls of the source. The call rests on the fitted dose curve; in most records, active means well fitted curve in the direction sought with a large enough effect in the signal ratio in the repeat runs (not every such curve was filed as active); inconclusive means weak or mixed curves, or effect the other way; inactive means no such curve, though single readings can be large or run the other way; the % refers to the signal ratio.
# Target: Estrogen receptor (Homo sapiens) (UniProt P03372)
# Assay: qHTS assay to identify small molecule antagonists of the estrogen receptor alpha (ER-alpha) signaling pathway (AID 743069)
# Details: HEK293 ER-alpha-UAS-bla, beta-lactamase ratio, antagonist mode; series mostly up to 69.4 µM; activity, negative = inhibition: at the top concentration
# Source text: National Center for Advancing Translational Sciences [NCATS]
# NIH Chemical Genomics Center [NCGC]
# U.S. Environmental Protection Agency [EPA]
# National Institutes of Environmental Health Sciences [NIEHS]
# National Toxicology Program [NTP]
# U.S. Food and Drug Administration [FDA]
# Estrogen receptor (ER), a nuclear hormone receptor, plays an important role in development, metabolic homeostasis and reproduction. Two subtypes of ER, ER-alpha and ER-beta have similar expression patterns with some uniqueness in both types. Endocrine disrupting chemicals (EDCs) and their interactions with steroid hormone receptors like ER causes disruption of normal endocrine function. To identify the compounds that inhibit ER signaling, an ER-alpha-UAS-bla GripTiteTM cell line (Invitrogen, Carlsbad, CA, USA) containing a beta-lactamase reporter gene under the control of an Upstream Activator Sequence (UAS) stably integrated into HEK293 cells was used to screen the Tox21 10K compound library.
# Tox21 Assay Protocol Summary:
# ER-alpha-bla cells were cultured in assay medium containing 2% charcoal stripped FBS overnight in the culture flasks before the assay was performed. The cells were dispensed at 5,000 cells/5 uL of assay medium per well into black wall/clear-bottom 1536-well plates using a Multidrop Combi (ThermoFisher Scientific, Waltham, MA) dispenser. After the assay plates were incubated at a 37C and 5% CO2 for 4 hr, 23 nL of compounds dissolved in DMSO, positive controls or DMSO only was transferred to the assay plate by a Pintool station (Kalypsys, San Diego, CA), followed by addition of 1 uL of 17beta-estradiol in assay medium using a Flying Reagent Dispenser (Aurora Discovery, San Diego, CA). The plates were incubated at 37C and 5% CO2 for 18 hr. Then 1 uL of LiveBLAzerTM B/G FRET substrate was added using a Flying Reagent Dispenser, the plates were incubated at room temperature for 2 hours, and fluorescence intensity was measured by an Envision plate reader (PerkinElmer, Shelton, CT).
# On the % scale 0 is the no-effect control and ±100 the full control effect; potency means the concentration at half of the fitted maximal effect.
# Chain of Estrogen receptor (Homo sapiens) (P03372 whole entry, looked up): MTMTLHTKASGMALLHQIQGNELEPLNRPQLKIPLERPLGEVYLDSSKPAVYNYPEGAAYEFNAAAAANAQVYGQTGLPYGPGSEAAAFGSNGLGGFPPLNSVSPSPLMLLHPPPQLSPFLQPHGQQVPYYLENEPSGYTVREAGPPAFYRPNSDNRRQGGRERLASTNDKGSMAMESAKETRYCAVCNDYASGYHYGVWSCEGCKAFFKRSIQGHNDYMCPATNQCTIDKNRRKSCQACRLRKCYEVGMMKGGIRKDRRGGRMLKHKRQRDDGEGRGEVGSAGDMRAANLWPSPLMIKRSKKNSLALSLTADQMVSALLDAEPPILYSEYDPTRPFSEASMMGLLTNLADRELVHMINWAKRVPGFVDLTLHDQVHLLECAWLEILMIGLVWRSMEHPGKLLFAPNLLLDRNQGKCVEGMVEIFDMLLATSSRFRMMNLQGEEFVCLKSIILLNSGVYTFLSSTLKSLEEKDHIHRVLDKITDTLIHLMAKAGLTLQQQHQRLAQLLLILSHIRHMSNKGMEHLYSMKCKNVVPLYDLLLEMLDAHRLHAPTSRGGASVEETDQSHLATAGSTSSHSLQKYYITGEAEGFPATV
SMILES,Potency,"activity, negative = inhibition"
CC(=O)[O][Pb]([c]1ccccc1)([c]1ccccc1)[c]1ccccc1,54.9 µM [cytotoxic] (active),
CO/N=C(/C1=NOCCO1)c1ccccc1Oc1ncnc(Oc2ccccc2Cl)c1F,54.9 µM [inconclusive] (active),
O.O.O.O=C([O-])[C@H]([O-])[C@@H]([O-])C(=O)[O-].O=C([O-])[C@H]([O-])[C@@H]([O-])C(=O)[O-].[K+].[K+].[Sb+3].[Sb+3],17.5 µM [inhibitor] (active),
O=c1c2ccccc2c(=O)c2c1cc(Cl)c1[nH]c3c([nH]c12)c(Cl)cc1c(=O)c2ccccc2c(=O)c13,,-11.1% (inactive)
CC(Cc1ccc(O)cc1)NCC(O)c1cc(O)cc(O)c1 (stereo not given),,11% (inactive)
CC(C)N(C(=O)SC/C(Cl)=C/Cl)C(C)C,,-90.4% [at 79.1 µM] (inactive)
CNC(=O)/C=C(\C)OP(=O)(OC)OC,,-6.07% (inactive)
O=C(O)[C@H](O)[C@@H](O)C(=O)O,,8.43% (inactive)
BrCC(Br)(Br)Br,,-33.5% [at 79.1 µM] (inactive)
[O]=[Cr](=[O])([OH])[O][Cr](=[O])(=[O])[OH],inactive,
CNC(=O)CSP(=O)(OC)OC,,9.63% (inactive)
CCCCN(CCCC)C(=S)[S-].CCCCN(CCCC)C(=S)[S-].[Ni+2],,-9.26% (inactive)
CC[C@H](C)[C@H]1O[C@]2(C=C[C@@H]1C)C[C@@H]1C[C@@H](C/C=C(\C)[C@@H](O[C@H]3C[C@H](OC)[C@@H](O[C@H]4C[C@H](OC)[C@@H](NC)[C@H](C)O4)[C@H](C)O3)[C@@H](C)/C=C/C=C3\CO[C@@H]4[C@H](O)C(C)=C[C@@H](C(=O)O1)[C@]34O)O2,30.9 µM [cytotoxic] (active),
CCC[CH2][Sn]([CH2]CCC)([O]C(C)=O)[O]C(C)=O,31.2 µM [inconclusive] (active),
CC(C)NCC(O)c1ccccc1Cl (stereo not given),,12.1% (inactive)
CC(C)Br,,-2.16% (inactive)
CCN(CC)CCN1C(=O)CN=C(c2ccccc2F)c2cc(Cl)ccc21,,-6.52% (inactive)
C=Cc1cccc(CCl)c1,,-14.2% [at 79.1 µM] (inactive)
CC(C)C(Nc1ccc(C(F)(F)F)cc1Cl)C(=O)OC(C#N)c1cccc(Oc2ccccc2)c1 (stereo not given),,-35% [at 79.1 µM] (inactive)
Nc1nc(N)nc(Cl)n1,,5.84% (inactive)

SMILES,Potency,"activity, negative = inhibition"
c1cc[n+]2c(c1)-c1cccc[n+]1CC2,,-6.74% (inactive)
N#CCCl,,-76.2% [at 79.1 µM] (inactive)
C=CC(=C)C,,4.34% (inactive)
CCCCN(CCCC)C(=S)S,,21.7% (inactive)
CC(Cc1ccc(OCC(=O)O)cc1)NCC(O)c1csc(C(F)(F)F)n1 (stereo not given),,14.9% (inactive)
COc1c2c(cc3c1OCO3)CCN(C)C2,,5.88% [at 32.6 µM] (inactive)
O=[N+]([O-])c1ccccc1-c1ccccc1,,15.4% (inactive)
Cc1cc2c3c(c1)C(c1ccccc1)=N[C@@H](NC(=O)c1ccncc1)C(=O)N3CC2,,-8.28% (inactive)
OCC(Br)CBr (stereo not given),,-7.54% [at 79.1 µM] (inactive)
CC(C)C(Br)C(=O)NC(N)=O (stereo not given),,-4.56% (inactive)
Oc1cccc(Cl)c1Cl,,30.2% [at 79.1 µM] (inactive)
C=CCBr,,75.9% [at 79.1 µM] (inactive)
S=C=Nc1ccccc1,,-7.72% [at 79.1 µM] (inactive)
Cc1ccc2cc3c(ccc4ccccc43)c3c2c1CC3,,13% (inactive)
N#Cc1c[nH]cc1-c1cccc2c1OC(F)(F)O2,13.8 µM [inhibitor] (active),
O=S1OCC2C(CO1)C1(Cl)C(Cl)=C(Cl)C2(Cl)C1(Cl)Cl (stereo not given),,-22.3% (inactive)
CCC(C)c1cccc(C(C)CC)c1O (stereo not given),,-7.26% (inactive)
CCN(CC)C(=S)S,inactive,
CN/C(=N\[N+](=O)[O-])NCc1cnc(Cl)s1,,18.3% (inactive)
CC(=O)C(Cl)C(=O)N(C)C (stereo not given),,-16.8% (inactive)
